Assay results published in PubChem BioAssay AID841 (Emory University Molecular Libraries Screening Center, 2007).
In all, about 140,000 compounds went through this assay and about 2,100 (1.5%) were called active. Many of the other results were omitted from the sample, so actives are more common in it than they were. A number with no mark means an inactive call. No stated cut-off is given here; in the data, active means protection mostly above about 24% (no sharp cut-off); inactive means mostly below about 26%.

Experiment: blockers of measles virus-induced cell death – single point, MLSMR library, absorbance, measles RdRp inhibitor project, primary screen (AID 841)
Settings: Measles virus-infected cells, CPE protection, at 4 µM, hits give high values

| SMILES | protection (pct of control) |
| --- | --- |
| COc1ccc(C2N3CC(C)(C)CN23)cc1 (stereo not given) | 8.77% |
| Cc1cccc(OP(=O)(Oc2cccc(C)c2)OC(c2ccccc2)C(F)(F)F)c1 (stereo not given) | 1.45% |
| CC(C(=O)Nc1ccc(Cl)cc1Cl)N1CC=C(c2ccccc2)CC1 (stereo not given) | 9.49% |
| c1ccc2sc(C3CCCNC3)nc2c1 (stereo not given) | 54.6% (active) |
| CCOC(=O)C(O)(c1ccc(N=Cc2ccccc2O)c(C)c1)C(F)(F)F (stereo not given) | 5.53% |
| CC(=O)N(C1=NCCCS1)c1ccccc1F | 62.1% (active) |
| O=C(C1CC(=O)N(C2CCCC2)C1)N1CCC2(CC1)OCCO2 (stereo not given) | 38.9% (active) |
| Cn1c(C(=O)N2CCC(C(=O)N3CCC4(CC3)OCCO4)CC2)cc2sccc21 | 8.88% |
| Cc1cccc(-n2c(O)c(/C=N/N3CCOCC3)c(=O)[nH]c2=S)c1 | 1.74% |
| COC(=O)C(O)(c1ccc(NC(=O)c2ccco2)c(OC)c1)C(F)(F)F (stereo not given) | 3.68% |
| O=C1NC(=O)C(CCc2ccccn2)(Cc2cccc(Cl)c2Cl)C(=O)N1c1ccc(Br)cc1 (stereo not given) | 10.4% |
| CN1CCN(c2cc(N3CCNCC3)ccc2[N+](=O)[O-])CC1 | 21.6% |
| CCOC(=O)CC1=C(C(=O)OCC)C2(C(=O)N1)C(C(=O)OC)=C(N)Oc1ccccc12 (stereo not given) | 9.79% |
| Cc1nn(Cc2ccccc2Cl)c(Cl)c1C(=O)OC(C(=O)NC(N)=O)C(C)C (stereo not given) | 14% |
| CCOC(=O)C(O)(c1ccc(NC(=O)c2ccco2)c(OC)c1)C(F)(F)F (stereo not given) | 39.8% (active) |
| CNC(=O)N(C)c1nnc(C(C)(C)C)s1 | 54.7% (active) |
| COc1c(O)ccc2c1-c1c3c(cc4c1C(C2)N(C)CC4)OCO3 (stereo not given) | 6.07% |
| CCOC(=O)C(O)(c1ccc(N)c(OC)c1)C(F)(F)F (stereo not given) | 3.68% |
| CN(C)c1ccc(/C=C2\CC3C4CC=C5CC(O)CCC5(C)C4CCC3(C)C2=O)cc1 (stereo not given) | 2.96% |
| CC(C)N(CC#CCC1(O)c2ccccc2-c2ccccc21)C(C)C | 14.5% |
| CCC(=O)CC(c1ccc([N+](=O)[O-])cc1)c1c(O)c2ccccc2oc1=O (stereo not given) | 15.5% |
| CC(=O)Nc1ccccc1C(=O)OCC(=O)c1cccc2ccccc12 | 26.2% |
| O=c1[nH]c(=S)n(C2CC2)c(O)c1/C=N/N1CCOCC1 | 5.81% |
| Cc1ccc(N2C(=O)NC(=O)C(CCc3ccncc3)(Cc3cccc(Cl)c3Cl)C2=O)cc1 (stereo not given) | 7.36% |
| Cc1ccnc(-n2c(C)cc(/C=C3\C(=O)NC(=S)N(C)C3=O)c2C)c1 | 5.91% |
| COC(=O)CN1C(=O)C2(C(C(=O)OC)=C(N)Oc3ccccc32)C2=C1CC(C)(C)CC2=O (stereo not given) | 2.86% |
| CN(C)C(=O)Oc1ccc(OCc2cccc[n+]2C)cc1 | 6.21% |
| CCN(N=Nc1nonc1OC)c1nonc1OC | 5.4% |
| Cc1nc2ccccn2c1P(=S)(N1CCCCC1)N1CCCCC1 | 4.18% |
| C=CCN1C(=O)C2(C(C(=O)OCC)=C(N)Oc3c2c(=O)oc2ccccc32)c2ccccc21 (stereo not given) | 81% (active) |
